Reference: PubChem BioAssay (NCATS)
Several values for one entry are separate records, joined by “and”; a condition that tells them apart may be missing. Equal values may be shown once. Inconclusive results are not listed. A call without a number means that no potency is given here. Activity calls are given as the source filed them. Unless noted, the call rests on the fitted dose curve; in most records, active means well fitted curve in the direction sought with a large enough effect; inconclusive means small, poorly fitted or top-dose-only effect, or another doubt; inactive means no such curve, though single readings can be large; an effect the other way counts as inactive or inconclusive.

Tests used:
[1] = Cell Viability - HepG2 (AID 433; calls by dose curve;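 further: potency means the concentration at half of the fitted maximal effect; cells exposed to compound for 40 hours; potency for ATP loss meaning cytotoxicity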); conditions: qHTS
Method in brief: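 Cytotoxicity read as ATP loss (CellTiter-Glo luminescence) after 40 hr compound exposure of HepG2, 1500 cells/well, 37 °C. AC50 by Hill equation; 0% set by DMSO, 100% inhibition by 100 uM tamoxifen.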

[2] = Cell Viability - Renal Proximal Tubule (AID 545); conditions: renal proximal tubule cells viability; series mostly up to 91.7 µM;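 further: cells exposed to compound for 40 hours; nearly all actives have a fitted effect of over 40% in size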
Method in brief: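 Viability taken as intracellular ATP (CellTiter-Glo luminescence) after 40 hr, 37 °C compound treatment of primary proximal tubule cells from rat kidney, 1000 cells/well; Hill-equation fits of qHTS concentration-response data gave AC50.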

[3] = Cellular Toxicity (caspase-3) HUV-EC-C (AID 656); conditions: HUV-EC-C cells, caspase-3 activation (apoptosis), vehicle = 0, 100 µM tamoxifen = 100%; series mostly up to 92.2 µM
Method in brief: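 Luminescent Caspase-Glo 3/7 readout after 16 h, 37 °C compound exposure of HUV-EC-C endothelial cells, 1000 per well, complete medium. AC50 derived by Hill fitting, with DMSO as baseline and 100 uM tamoxifen as full activation.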

[4] = Cellular Toxicity (caspase-3) SHSY5Y (AID 657); conditions: SH-SY5Y caspase-3 activation, DMSO zero, 10 µM staurosporine = 100%; series mostly up to 91.7 µM
Method in brief: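 Luminescent Caspase-Glo 3/7 read-out, 1 hr room temperature, follows 16 hours of compound treatment of SH-SY5Y cells at 37 °C. Normalization: DMSO basal, 10 uM staurosporine as 100%; AC50 values from Hill-equation concentration-response fits.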

[5] = Cellular Toxicity (caspase-3) MRC-5 (AID 659); conditions: MRC-5 cells, luminescence, normalized: DMSO 0%, 10 µM staurosporine 100%; series mostly up to 91.7 µM
Method in brief: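 MRC-5 fibroblasts, 1500/well; 16 h cpd, 37 °C; Caspase-Glo 3/7, 1 h RT; lumi read. Norm: DMSO = 0%, 10 uM staurosporine = 100%. Hill-fit AC50 from qHTS conc-response.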

[6] = molecular target: Cytochrome P450 3A4 (Homo sapiens) (UniProt P08684); test: qHTS Assay for Inhibitors and Substrates of Cytochrome P450 3A4 (AID 884); conditions: recombinant CYP3A4, Luciferin-PPXE luminescence; series mostly up to 57.1 µM; further: nearly all actives have a fitted effect of over 50% in size; further: potency means the concentration at half of the fitted maximal effect
Chain of Cytochrome P450 3A4 (Homo sapiens) (P08684 whole entry, looked up): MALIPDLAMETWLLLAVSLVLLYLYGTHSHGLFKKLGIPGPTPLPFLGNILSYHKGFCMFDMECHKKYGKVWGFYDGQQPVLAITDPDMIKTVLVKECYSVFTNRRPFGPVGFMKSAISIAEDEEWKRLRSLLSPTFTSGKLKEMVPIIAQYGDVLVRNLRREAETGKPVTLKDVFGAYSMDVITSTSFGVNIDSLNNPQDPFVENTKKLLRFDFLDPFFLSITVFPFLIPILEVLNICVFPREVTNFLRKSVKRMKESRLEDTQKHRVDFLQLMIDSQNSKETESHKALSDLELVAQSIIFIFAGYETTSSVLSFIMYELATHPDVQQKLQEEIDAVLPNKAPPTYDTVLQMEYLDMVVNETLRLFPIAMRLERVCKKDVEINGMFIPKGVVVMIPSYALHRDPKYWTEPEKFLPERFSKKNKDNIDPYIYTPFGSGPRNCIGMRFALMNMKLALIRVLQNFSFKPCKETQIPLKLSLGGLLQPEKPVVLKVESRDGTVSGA
Method in brief: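 Luminescent readout of luciferin produced by CYP3A4 (20 nM) dealkylation of Luciferin-PPXE, 25 uM (its KM). NADPH-driven reaction ran 60 min at RT after 10 min compound preincubation; data scaled to 57 uM ketoconazole as 100% inhibition.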

[7] = MultiTox-Fluor Cytotoxicity Assay - LYMP1-002 - Live Cells (AID 955); conditions: LYMP1-002 lymphoblastoid live-cell protease fluorescence viability; series mostly up to 46.1 µM
Method in brief: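 Cells were seeded at 2500 per well and incubated 5 hr. Compounds were then added for 16 hr at 37 C, followed by MultiTox-Fluor reagent for 60 min at room temperature and fluorescence reading of viable-cell protease signal.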

[8] = Cell Viability - LYMP1-003 - Assay at 24 hr (AID 963); conditions: LYMP1-003 lymphoblastoid cell viability; series mostly up to 92.2 µM
Method in brief: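 Cytotoxicity is scored as a concentration-dependent fall in ATP-linked luciferase signal in human lymphoblastoid LYMP1-003 cells treated 24 hr at 37 C in complete culture medium.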

[9] = Cell Viability - LYMP2-004 (AID 966); conditions: LYMP2-004 lymphoblastoid cell viability, qHTS; series mostly up to 92.2 µM; further: nearly all actives have a fitted effect of over 65% in size
Method in brief: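 qHTS cytotoxicity: human lymphoblastoid line, 24 hr compound treatment, 37 C, complete medium. Viability read as cellular ATP via luciferase luminescence; tetraoctylammonium bromide served as positive control.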

[10] = Cell Viability - LYMP2-009 (AID 968); conditions: LYMP2-009 lymphoblastoid cell viability; series mostly up to 92.2 µM; further: nearly all actives have a fitted effect of over 55% in size; further: potency means the concentration at half of the fitted maximal effect
[11] = Cell Viability - LYMP2-017 (AID 972); conditions: LYMP2-017 lymphoblastoid cell viability; series mostly up to 92.2 µM; further: nearly all actives have a fitted effect of over 55% in size
Method in brief: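 Cytotoxicity is scored as a concentration-dependent drop in cellular ATP in a human lymphoblastoid line after 24 hr treatment at 37 C. Values are AC50s from Hill-equation modelling.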

[12] = Cell Viability - LYMP2-025 (AID 976); conditions: LYMP2-025 lymphoblastoid cell viability; series mostly up to 92.2 µM
Method in brief: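 Acute cytotoxicity is scored as a concentration-dependent fall in intracellular ATP, measured by luciferase luminescence, in human lymphoblastoid LYMP2-025 cells exposed to compound for 24 hours at 37 C. AC50 values come from standard Hill fits.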

[13] = Cell Viability - LYMP2-012 (AID 982); conditions: LYMP2-012 lymphoblastoid cell viability qHTS; series mostly up to 92.2 µM;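 further: cellular ATP by luciferase luminescence where a drop means cytotoxicity; cells exposed to compound for one day before reading; nearly all actives have a fitted effect of over 55% in size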
[14] = Cell Viability - LYMP2-016 (AID 984); conditions: LYMP2-016 lymphoblastoid cell viability, qHTS; series mostly up to 92.2 µM; further: nearly all actives have a fitted effect of over 55% in size
Method in brief: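 Cytotoxicity was scored by luminescent ATP content (CellTiter-Glo) after 24 h compound exposure at 37 C of a human lymphoblastoid line at 2500 cells/well. Concentration-response data were fitted to the Hill equation for AC50.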

[15] = Cell Viability - LYMP1-002 - Assay at 40 hr (AID 994); conditions: LYMP1-002 lymphoblastoid cell viability; series mostly up to 92.2 µM; further: nearly all actives have a fitted effect of over 60% in size
Method in brief: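 Cells are plated at 2500 per well and rested 5 hr at 37 C. Compounds are added and incubated 40 hr at 37 C. CellTiter-Glo reagent is added for 30 min at room temperature before luminescence is read.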

[16] = qHTS Assay for Identification of Small Molecule Inducers of Hypoxia Response (AID 2120; active means well fitted curve in the direction sought with a large enough effect in the signal ratio, with a control signal flat, not every such curve was filed as active; the % refers to the signal ratio); conditions: hypoxia response reporter cells, beta-lactamase ratio readout; series mostly up to 104 µM
Method in brief: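 Cell-based qHTS for reporter induction: hypoxia response element controlled beta-lactamase in ME-180 cells. Compounds incubated 17 h at 37 degrees C; activity from blue/green (460/530 nm) ratio, inducers ranked by AC50.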

[17] = qHTS assay for environmental chemicals that activate the Aryl hydrocarbon Receptor (AhR) signaling pathway (AID 651777); conditions: 1A2-DRE human hepatoma cells, luciferase, 24 h; activation: stronger effect = higher value; further: nearly all actives have a fitted effect of over 15% in size
Method in brief: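 Luminescence (One-Glo, 30 min, room temperature) reports AhR-driven luciferase in stably transfected human hepatoma cells bearing DRE and CYP1A2 promoter. Cells (1,200/well) were treated with compound for 24 hr at 37 C in qHTS format.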

[18] = molecular target: Peroxisome proliferator-activated receptor alpha (Homo sapiens) (UniProt Q07869); test: qHTS assay for small molecule agonists of the peroxisome proliferator-activated receptor alpha (PPARalpha) signaling pathway (AID 651778); conditions: PathHunter PPARalpha complementation, chemiluminescence, 6 h; stronger effect = higher value
Chain of Peroxisome proliferator-activated receptor alpha (Homo sapiens) (Q07869 whole entry, looked up, the tested form may be a part): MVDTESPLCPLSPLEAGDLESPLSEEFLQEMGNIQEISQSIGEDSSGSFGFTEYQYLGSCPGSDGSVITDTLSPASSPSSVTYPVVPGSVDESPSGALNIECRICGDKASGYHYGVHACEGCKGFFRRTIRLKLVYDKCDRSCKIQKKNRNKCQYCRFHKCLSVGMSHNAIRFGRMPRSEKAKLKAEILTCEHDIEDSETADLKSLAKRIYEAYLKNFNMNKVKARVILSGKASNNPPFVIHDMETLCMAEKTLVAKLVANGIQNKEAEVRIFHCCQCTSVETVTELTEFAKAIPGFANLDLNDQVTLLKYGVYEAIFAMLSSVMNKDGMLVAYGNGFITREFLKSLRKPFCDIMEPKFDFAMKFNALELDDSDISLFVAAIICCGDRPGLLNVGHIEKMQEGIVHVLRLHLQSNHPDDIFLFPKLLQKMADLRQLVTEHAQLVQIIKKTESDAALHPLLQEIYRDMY
Method in brief: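 Enzyme-fragment complementation assay in which ligand-bound PPARalpha translocates and forms an active enzyme that generates chemiluminescence. Cells were plated overnight, exposed to compound for 6 hr at 37 C, and then given detection reagent for 60 min at room temperature.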

[19] = qHTS assay for small molecule agonists of the antioxidant response element (ARE) signaling pathway measured by Nrf2-dependant transcriptional activity - cell viability counter screen (AID 720653; active means well fitted curve in the direction sought with a large enough effect in the repeat runs; an effect the other way counts as inactive or inconclusive); conditions: ARE-bla HepG2 viability, CellTiter-Glo ATP luminescence, 16 h; stronger effect = lower value
Method in brief: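 ARE-bla HepG2 cells treated with compounds for 16 h at 37C; this counter screen measures viability as intracellular ATP by CellTiter-Glo luminescence after 30 min at room temperature.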

[20] = qHTS assay for small molecule antagonists of retinoid X receptor alpha signaling (AID 588546); conditions: HEK293T RXRa-UAS-bla, beta-lactamase ratio, antagonist mode; measured here: W530 green channel, cytotoxicity proxy;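 further: cells stimulated with 9-cis-retinoic acid as agonist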
Method in brief: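 Beta-lactamase reporter inhibition, read as CCF4 fluorescence ratio (ex 405, em 460/530 nm) after 2 h at RT. HEK293T UAS-bla cells, 2500/well, were stimulated with 9-cis-RA at 500 or 100 nM final alongside test compound for 18 h at 37 C.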

Row | SMILES | Potency [1] | outcome [2] | outcome [3] | outcome [4] | outcome [5] | Potency [6] | outcome [7] | outcome [8] | Potency [9] | Potency [10] | Potency [11] | Potency [12] | Potency [13] | Potency [14] | Potency [15] | Potency [16] | activation [17] | max response [18] | max response [19] | max response [20] [%]
1 | Brc1ccc(Oc2ccc(Br)cc2Br)c(Br)c1 | > 92 µM (inactive) | inactive | inactive | inactive | inactive | inactive | inactive | inactive | inactive | inactive | inactive | inactive | inactive | inactive | inactive | inactive | 7.07% (inactive) | 6.57% (inactive) | -0.481% (inactive) | 
2 | N#CC(O)c1ccccc1 (stereo unspecified) | > 92 µM (inactive) | inactive | inactive | inactive | inactive | inactive | inactive | inactive | inactive | inactive | inactive | inactive | inactive | inactive | inactive | inactive | 0.286% (inactive) | 12.9% (inactive) | 12.9% (inactive) | -9.69
3 | Cc1cccc(C)c1N | > 92 µM (inactive) | inactive | inactive | inactive | inactive | inactive | inactive | inactive | inactive | inactive | inactive | inactive | inactive | inactive | inactive | inactive | 1.32% (inactive) | 1.61% (inactive) | 4.9% (inactive) | -4.18
4 | Cl/C=C/CCl | > 92 µM (inactive) | inactive | inactive | inactive | inactive | inactive | inactive | inactive | inactive | inactive | inactive | inactive | inactive | inactive | inactive | inactive |  | -3.36% (inactive) | -1.22% (inactive) | 3.06
5 | C=CC(=O)OCC(C)C | > 92 µM (inactive) | inactive | inactive | inactive | inactive | inactive | inactive | inactive | inactive | inactive | inactive | inactive | inactive | inactive | inactive | inactive | 0.0769% (inactive) | 3.76% (inactive) | -10.1% (inactive) | 4.12
6 | CN=C=O | > 92 µM (inactive) | inactive | inactive | inactive | inactive | inactive | inactive | inactive | inactive | inactive | inactive | inactive | inactive | inactive | inactive | inactive | -0.54% (inactive) | 1.15% (inactive) | -4.34% (inactive) | -1.71
7 | O=[N+]([O-])c1c(Cl)c(Cl)c(Cl)c(Cl)c1Cl | > 92 µM (inactive) | inactive | inactive | inactive | inactive | inactive | inactive | inactive | inactive | inactive | inactive | inactive | inactive | inactive | inactive | inactive | -0.0122% (inactive) and 2.68% (inactive) | 3.1% (inactive) and -1.25% (inactive) | -5.67% (inactive) and 10.2% (inactive) | -1.28
8 | CC(Cl)CCl (stereo unspecified) | > 92 µM (inactive) | inactive | inactive | inactive | inactive | inactive | inactive | inactive | inactive | inactive | inactive | inactive | inactive | inactive | inactive | inactive | 0.102% (inactive) | -4.11% (inactive) | -12.6% (inactive) | -10
9 | S=c1[nH]c2ccccc2[nH]1 | > 92 µM (inactive) | inactive | inactive | inactive | inactive | 10 µM (active) | inactive | inactive | inactive | inactive | inactive | inactive | inactive | inactive | inactive | inactive | 1.98% (inactive) | -5.62% (inactive) | 2.67% (inactive) | -17.8
10 | O=[N+]([O-])c1cccc(CCl)c1 | > 92 µM (inactive) | inactive | inactive | inactive | inactive | inactive | inactive | inactive | inactive | 79.4 µM (active) |  | inactive | inactive | inactive | inactive | inactive |  | 0.189% (inactive) | -3.2% (inactive) | 8.94
